# Target: AMP-activated protein kinase, AMPK (Homo sapiens) (UniProt P54646+O43741+P54619+Q9UGJ0+Q9Y478+Q13131+Q9UGI9)
# Assay: AMP-dependent Kinase enzyme assay. An in vitro enzyme assay that detects ADP turnover that is directly proportional to AMPK activity. This uses naive AMPK that is activated during the assay with MK-8722
# Assay type: functional
# Parameters: scale not given: direction of the effect not stated beside the values
# Conditions: 30 µM
row,Structure (SMILES),Percent Effect
1,O=C(CC1COCCN1)N1CCC2(CCc3ccccc32)CC1 (centres undefined),-0.69%
2,CS(=O)(=O)c1ccc(Cl)c(NC(=O)NCCC2=CCCCC2)c1,3.49%
3,CCCc1nc(NC2(COC)CCCC2)c2cnn(C)c2n1,7.33%
4,CC(C)(C)NC(=O)CNc1ccc(Br)cn1,7.07%
5,Cn1cccc1C(=O)NCc1ccnc(C2CCCOC2)n1 (centres undefined),6.83%
6,Cc1nc(CN2CCN(CC(O)CN3CCOCC3)CC2)oc1C (centres undefined),-2.09%
7,CCCC(=O)NC1CCCN(Cc2cccs2)C1 (centres undefined),5.79%
8,Cn1cc(S(=O)(=O)Nc2ccc3[nH]c(C4CCC4)nc3c2)cn1,-6.7%
9,OCCc1cc(C2CCCN2c2ncccn2)n[nH]1 (centres undefined),11.9%
10,Cc1cncc(C2CCN(Cc3ccncc3)CC2)n1,7.85%
11,Cc1nc(CNCc2cccc(OC34CCCN(CC3)C4)c2)n[nH]1 (centres undefined),-7.43%
12,Cc1ccc(OCCn2cnc3oc(C)c(C(=O)O)c3c2=O)cc1,15.5%
13,CCc1ccc2nc(-c3cnn(C)c3)cc(C(=O)N3CCCC3)c2c1,7.23%
14,CN(C)c1ccccc1C(=O)N1CCCC(c2cccc(C(=O)O)c2)C1 (centres undefined),2.89%
15,CN1CCN(C)C(CNc2c(C#N)cnc3ccc(Cl)cc23)C1 (centres undefined),8.02%
16,CC(=O)NCC(=O)N1CCCC(C(=O)c2ccc(C(C)(C)C)cc2)C1 (centres undefined),7.51%
17,COCCC(=O)N(CCC#N)c1ccc(C)c(C)c1,-6.74%
18,O=C1NCCN(CC2CCCCC2)C1CC(=O)N1CCc2n[nH]cc2C1 (centres undefined),-8.97%
19,COC[C@]1(O)CCN(c2cc(OC)ncn2)CC1(C)C,20.7%
20,CCCNc1ncc(CN2CCC3(CCNC(=O)CC3)CC2)cn1,-1.43%

row,Structure (SMILES),Percent Effect
1,Cc1ccc2[nH]c(CN(C)Cc3ccccc3C(=O)O)nc2c1,4.71%
2,Cc1cc(COC(=O)[C@@H]2Cc3ccccc3CN2S(C)(=O)=O)no1,27.9%
3,Cc1cn2nc(N(C)C3CCCN(c4cccnn4)C3)sc2n1 (centres undefined),2.94%
4,Cn1ccnc1C1(O)CCN(C(=O)CCc2ccccc2)CC1,8.55%
5,CS(=O)(=O)c1ccc(NC(=O)NCCC2=CCCCC2)cc1,-2.69%
6,NCc1ccnc(Oc2ccc(F)cc2)c1,14.1%
7,COc1cc2c(cc1CNCc1cccnc1OC)OC(C)C2 (centres undefined),0.485%
8,CCc1nn(C)c(Cl)c1CN1CCCC2(CC1)CN(C)C(=O)O2 (centres undefined),-9.39%
9,Cc1cnc(C(=O)N2CCN(c3ncc4c(n3)CCOC4)CC2)cn1,15.1%
10,CC(C)OCCS(=O)(=O)N1CCN(Cc2ccco2)CC1,-2.52%
11,CC(C)Oc1cccc(F)c1C(C(=O)O)N1CCCN(C)CC1 (centres undefined),3.49%
12,CCC[C@H]1CN(C(=O)c2ccc3[nH]c(CO)nc3c2)C[C@@H]1N,8.21%
13,Cc1nccn1CCN(C)C(=O)c1cn(-c2ccccc2)nn1,-5.19%
14,CCNC(=O)[C@@H]1C[C@@H](N)CN1C(=O)c1cc2ccccc2[nH]1,8.12%
15,O=C(c1nnn(-c2ccc(F)cc2)n1)N(CCO)Cc1ccccc1,3.9%
16,COc1ccc(C)nc1NC(=O)CCc1c(C)nn(C)c1C,-7.06%
17,COc1ccc(OC)c(C(C(=O)O)N2CCSCC2)c1 (centres undefined),0.166%
18,Cc1cc(C)n(C2CN(CCC(N)=O)C2)n1,-0.505%
19,O=C(C1CCCO1)N1CCC(n2cc(-c3ccsc3)nn2)CC1 (centres undefined),4.03%

# From ChEMBL document CHEMBL3988442, “University of Dundee, Small-Polar-MMV Screening Library” (2021)
